DT40 TDP1 CPT – DT40-hTDP1 cell growth loss with CPT; chicken DT40 Tdp1-/-;hTDP1 cells + 20 nM CPT, ATP luminescence, 48 h; Potency, µM (doses to about 46.2 µM), for inactives: at the highest dose activity change, negative = growth inhibition, most hits filed as inhibitors; actives 12% (n = 420,000); AID 686979; further: nearly all actives have a fitted effect of over 55% in size
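Cell growth measured by CellTiter-Glo luminescence after a minimum 48 h, 37 C compound exposure with 20 nM CPT in Tdp1-knockout DT40 cells stably expressing hTDP1, seeded 400/well; qHTS titration format.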
HT1080 IDH1KD tx – toxicity to HT-1080 IDH1 knockdown cells (counter line); HT-1080 IDH1 knockdown viability, ATP luminescence, 48 h; Potency, µM (series often up to 46.1 µM), without a hit: at the highest dose activity, negative = toxicity, most hits filed as cytotoxic; actives 2% (n = 360,000); AID 686971;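 further: 0% = DMSO wells and -100% = cell-free medium wells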
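Luminescent ATP read-out (CellTiter-Glo, 10 min at room temperature) after 48 h compound exposure at 37 °C gave viability of IDH1-knockdown HT-1080 cells. Activity was normalised to DMSO and cell-free wells, then fitted as concentration-response curves.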
KB-V1 cytotox – KB-V1 MDR subline cytotoxicity; AID 1347076; KB-V1 MDR cells viability, CellTiter-Glo, 72 h; actives 3.4% (n = 400,000); Potency, µM (highest dose often 46.1 µM), hits mostly cytotoxic; further: nearly all actives have a fitted effect of over 60% in size
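KB-V1 cells (P-gp-expressing MDR subline of KB-3-1) in phenol-red-free DMEM with 10% FBS were exposed to library compounds over a concentration series for 72 h at 37 degrees C. Viability read by CellTiter-Glo luminescence; concentration-effect curves fitted after normalization.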
KB-3-1 cytotox – KB-3-1 parental cell cytotoxicity. KB-3-1 viability, CellTiter-Glo ATP luminescence, 72 h. actives 1.4% (n = 400,000). Potency, µM (titrated, usually from 46.1 µM), actives largely listed as cytotoxic. AID 1347075; further: nearly all actives have a fitted effect of over 60% in size
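72 h, 37 °C compound treatment of KB-3-1 parental cells; CellTiter-Glo added, 10 min, luminescence read. Data corrected against DMSO-only plates and normalized before curve fitting.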
HT1080-NT tox – kills 2HG-producing HT-1080-NT fibrosarcoma cells. HT-1080-NT fibrosarcoma viability, CellTiter-Glo ATP luminescence, 48 h. Potency, µM (doses to about 46.1 µM), inactives show at the top dose activity, negative = less viability, hits mostly cytotoxic. actives 1.6% (n = 360,000). AID 686970;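 further: NT is the 2HG producing partner of a matched IDH1 knockdown line; 0% = DMSO-treated cells and -100% = media-only wells without cells; nearly all actives have a fitted effect of over 55% in size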
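HT-1080-NT fibrosarcoma cells (2HG-overproducing), 750 cells/well in RPMI with 5% FBS, dosed after 2 h and incubated 48 h at 37C. CellTiter-Glo luminescence normalized to DMSO and no-cell wells; concentration-response curves fitted and classed.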
TDP1 cell noCPT – qHTS for Inhibitors of human tyrosyl-DNA phosphodiesterase 1 (TDP1): qHTS in cells in absence of CPT; DT40 Tdp1-/- hTDP1 cells, no CPT, ATP luminescence, 48 h; Potency, µM (titrated, usually from 46.2 µM), for inactives: at the top dose activity change, negative = growth inhibition, hits mostly inhibitors; actives 15% (n = 420,000); further: nearly all actives have a fitted effect of over 55% in size
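Stably hTDP1-transfected Tdp1-null chicken DT40 cells were treated with library compounds minus camptothecin and grown for at least 48 hr at 37 °C, after which cellular ATP was quantified by luminescence.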
An asterisk follows results filed as active; i = inactive; ? = inconclusive; / = not tested or not shown. Most compounds without a hit are left out; they make up all but 19% or so of the library. The call rests on the fitted dose curve; in most records, active means well fitted curve in the direction sought with a large enough effect; inconclusive means small, poorly fitted or top-dose-only effect, or another doubt; inactive means no such curve, though single readings can be large; an effect the other way counts as inactive or inconclusive. Unless noted, on the % scale 0 is the no-effect control and ±100 the full control effect; potency means the concentration at half of the fitted maximal effect.

SMILES | DT40 TDP1 CPT | HT1080 IDH1KD tx | KB-V1 cytotox | KB-3-1 cytotox | HT1080-NT tox | TDP1 cell noCPT
Cc1[nH]nc(-c2ccc(OCc3cnn(-c4ccccc4)c3)c(C)c2O)c1Oc1ccccc1 | -25.8% | 16.4µM* | i | 20.6µM* | 20.6µM* | ?
Cc1ccc(NC(=S)N2CCN(S(=O)(=O)c3ccc(C)cc3)CC2)cc1 | -18.6% | -4.7% | ? | ? | -11.2% | -17.3%
CCCc1nc2ccc(C)cn2c1Cc1ccsc1 | 13µM* | -1.9% | i | i | 8.3% | 9.2µM*
O=C(N/N=C/c1ccco1)c1cc(-c2ccncc2)nc2ccccc12 | 7.31µM* | ? | i | ? | ? | 7.31µM*
O=C(COc1ccccc1)Nc1c(C(=O)N2CCC(N3CCCCC3)CC2)oc2ccccc12 | ? | -4.6% | i | i | -2.1% | ?
Cn1c(=O)oc2cc(S(=O)(=O)N3CCCC(C(=O)Nc4ccc(Br)cc4F)C3)ccc21 (stereo not drawn) | -19.2% | / | i | i | / | -28.9%
Cc1cccc(OCCNC(=O)c2ccc(Cl)c(S(=O)(=O)NCc3cccnc3)c2)c1 | 3.66µM* | ? | ? | 1.46µM* | ? | 2.59µM*
CCOC(=O)c1cc(-c2ccccc2)sc1NC(=O)C(C)Sc1nnc(C)s1 (stereo not drawn) | -59.3% | -1.5% | ? | i | -1.8% | -84.0%
COc1ccc(NCc2cc3cc4c(cc3n(CC(=O)Nc3ccccc3)c2=O)OCO4)cc1 | 5.17µM* | / | / | / | / | 4.11µM*
O=C(CN1C(=O)C2(SCC(=O)N2c2cccc(F)c2)c2ccccc21)NCc1ccccc1Cl (stereo not drawn) | ? | / | 6.51µM* | i | / | 20.6µM*
COc1ccc(Br)cc1CN(C)C(=O)c1cc(Cl)c2c(c1)OCCO2 | ? | -26.1% | ? | i | -9.3% | 20.6µM*
COc1ccc(-c2cc(C(=O)NC3CC3)c3ccccc3n2)cc1 | ? | 1.5% | i | i | 8.3% | ?
[O-][N+]1=c2ccc(Nc3ccccc3)cc2=NC12CCCCC2 | 3.66µM* | 16.4µM* | ? | ? | ? | 4.11µM*
CC1=C(C(=O)Nc2ccc(Br)cc2)C(c2ccco2)NC(=O)N1 (stereo not drawn) | 23.1µM* | -5.9% | i | i | -12.8% | ?
COCCNC(=O)C1CCN(C(=O)c2cc3sccc3n2Cc2ccc(Cl)cc2)CC1 | 5.17µM* | / | / | / | / | 2.59µM*
C[C@H](CO)N1C[C@H](C)[C@@H](CN(C)Cc2ccc(C(=O)O)cc2)Oc2ncc(Br)cc2C1=O | 0.4% | 10.0% | i | i | 8.2% | -4.5%
O=C(NCc1cccc(C(F)(F)F)c1)C1C(=O)Nc2ccccc2C(=O)N1Cc1ccccc1 (stereo not drawn) | ? | -4.0% | ? | ? | -10.3% | ?
O=C(Cc1ccc(Br)cc1)Nc1cccc(-c2cn3c(n2)SCC3)c1 | ? | ? | 8.2µM* | ? | -13.4% | ?
O=C(Nc1nc(-c2ccccn2)cs1)c1ccc2c(c1)OCCO2 | 3.26µM* | ? | ? | i | -23.0% | 3.26µM*
CCOC(=O)[C@]12CCCC=C1N(Cc1ccccc1)C(=O)[C@H](CC(=O)NCc1ccccc1)C2 | ? | -6.8% | i | i | ? | ?

Screening results: PubChem BioAssay, National Center for Advancing Translational Sciences (NCATS)
